Screens (PubChem BioAssay)
In the library only some 20% were active in any assay of this set; here they are far more common.
Shiga inhibitor = Shiga toxin inhibition | Vero cells, Shiga toxin protein synthesis inhibition reporter | inhibition, % at 38.7 µM | 290,000 tested, 9.2% active; in the data active means inhibition mostly above about 28%, no sharp cut-off; inactive means mostly below about 43%; further: 0% is about no effect
Pf growth 48h = inhibits P. falciparum growth in the first generation, 48 h; Potency, µM (series often up to 28.7 µM), for the others: top-dose activity change, negative = inhibition, most hits filed as inhibitors; 310,000 tested, 5.9% active; P. falciparum luciferase growth in erythrocytes, 48 h; AID 504832; further: potency means the concentration at half of the fitted maximal effect; on the % scale 0 is the no-effect control and ±100 the full control effect
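Luciferase-expressing P. falciparum in infected erythrocytes (2% hematocrit, 0.1% parasitemia final) in RPMI 1640/0.5% Albumax were exposed to compound for 48 hours at 37 C, 5% CO2; growth read as luminescence.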
Pf growth 96h = inhibits malaria parasite growth, 96 h | P. falciparum luciferase reporter growth, 96 h | Potency, µM (doses to about 28.7 µM), for inactives: top-dose activity change, negative = inhibition, usual class: inhibitors | 320,000 tested, 6.9% active; further: potency means the concentration at half of the fitted maximal effect; on the % scale 0 is the no-effect control and ±100 the full control effect
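96 h incubation, 37 C, 5% CO2, of luciferase-reporter P. falciparum-infected RBCs (2% hematocrit, 0.05% parasitemia final) with test compounds; endpoint luminescence.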
CHX counter = affects cycloheximide protein synthesis inhibition readout, counter-screen. cell reporter, cycloheximide protein synthesis inhibition counterscreen. max response, %. 300,000 tested, 12% active. AID 2314; in the data active means max response mostly above about 13%, no sharp cut-off; inactive means mostly below about 14%; further: read at 38.3 µM for the half of the compounds with a filed dose; 0% is about no effect
HCMV inh = blocks human cytomegalovirus replication | HFF cells, HCMV-luciferase reporter, 72 h; active compounds read low | activity change, negative = inhibition, % at 57.5 µM | 410,000 tested, 4.5% active; in the data active means activity change below about -60%; inconclusive means no clear call, values can overlap the other calls; inactive means above about -39%; further: on the % scale 0 is the no-effect control and ±100 the full control effect
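Human foreskin fibroblasts infected with luciferase-reporter HCMV at MOI 1 PFU/cell, compounds at two doses. Luciferase measured 72 h post infection; normalized to buffer-only basal and Salinomycin (10uM) controls.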
* hit, by the source's call. Unless noted, the call rests on the fitted dose curve; in most records, active means well fitted inhibition curve with a large enough effect; inconclusive means small, poorly fitted or top-dose-only effect, or another doubt; inactive means no such curve, though single readings can be large or run the other way.

Results for COc1ccc(NC(=O)c2sc3nc4c(cc3c2N)CCCCCC4)c(OC)c1 ?
HCMV inh: 4

Results for NC(=O)CC(NC(=O)c1ccccc1)c1ccc(NCc2ccccn2)c([N+](=O)[O-])c1 (configuration not stated) ?
Shiga inhibitor: -6; Pf growth 48h: 61%; Pf growth 96h: inconclusive; CHX counter: -1; HCMV inh: 6

What do the screens show for `COc1ccc(C(=O)COC(=O)c2ccco2)cc1`?
Shiga inhibitor: 50*; Pf growth 48h: 3%; Pf growth 96h: 4%; CHX counter: 43*; HCMV inh: 4

What do the screens show for `Cc1ccccc1CN1C(=O)c2ccccc2Sc2ccc(C(=O)NC3CCCC3)cc21`?
HCMV inh: -4

Results for CC(=O)N1c2ccc(S(=O)(=O)NCCC(=O)Nc3ncccc3C)cc2CC1C (configuration not stated) ?
Shiga inhibitor: -3; Pf growth 48h: 11%; Pf growth 96h: -8%; CHX counter: -3; HCMV inh: inconclusive

Results for CCCCOC(=O)Nc1cccc(Cl)c1C ?
Shiga inhibitor: 87*; Pf growth 48h: 116%; CHX counter: 22*; HCMV inh: -14

Results for CC(C)(C)c1ccc(-c2nc(C#N)c(N3CCC(C(N)=O)CC3)o2)cc1 ?
Shiga inhibitor: 1; Pf growth 48h: inconclusive; Pf growth 96h: inconclusive; CHX counter: 8; HCMV inh: 37

How did Cc1ccc(S(=O)(=O)NCC(=O)OCCOc2ccc(Br)cc2)cc1 do in these assays?
HCMV inh: -26

Results for O=C(N/N=C\c1cc([N+](=O)[O-])ccc1N1CCCC1)c1ccccn1 ?
Shiga inhibitor: 48*; Pf growth 48h: inconclusive; Pf growth 96h: -18%; CHX counter: 22*; HCMV inh: inconclusive

How did O=C1c2cccnc2C(=O)N1Cc1ccc(S(=O)(=O)N2CCOc3ccc(Cl)cc32)cc1 do in these assays?
Shiga inhibitor: 0; Pf growth 48h: 23%; Pf growth 96h: inconclusive; CHX counter: -7

How did Nc1nc(-c2ccccc2)[nH]c(=O)c1N do in these assays?
Shiga inhibitor: 30*; Pf growth 48h: 17%; Pf growth 96h: -21%; CHX counter: 26*; HCMV inh: -2

What do the screens show for `COc1cc(OC)cc(C(=O)Nc2nc3ccccc3[nH]2)c1`?
Shiga inhibitor: 129*; Pf growth 48h: inconclusive; CHX counter: 59*; HCMV inh: 9

Results for CCOC(=O)N1CCN(C(=O)/C(=C/c2cccc3ccccc23)NC(=O)c2ccc(OC)cc2)CC1 ?
Shiga inhibitor: 11; Pf growth 48h: 13µM*; Pf growth 96h: 9.3µM*; CHX counter: 17*; HCMV inh: 3

How did COc1ccccc1C(=O)N/C(=C/c1ccccc1)C(=O)Nc1ccc(C(=O)O)cc1 do in these assays?
Shiga inhibitor: -11; Pf growth 48h: inconclusive; Pf growth 96h: 23%; CHX counter: -7; HCMV inh: -11

What do the screens show for `Fc1cccc(Cc2noc(CN3CCCCC3c3ccccn3)n2)c1` (configuration not stated)?
Shiga inhibitor: 82; Pf growth 48h: -24%; Pf growth 96h: 8.3µM*; CHX counter: 35*; HCMV inh: -3

What do the screens show for `O=C1/C(=C/c2cccs2)SC(=S)N1CCCC(=O)N(CCO)c1ccccc1`?
Shiga inhibitor: -2; Pf growth 48h: inconclusive; Pf growth 96h: -14%; CHX counter: -9; HCMV inh: -98*

Results for COc1cccc(-n2c(=O)c3c(C)c(C(=O)N(C)C)sc3n(CC(=O)NCC3CCCO3)c2=O)c1 (configuration not stated) ?
Shiga inhibitor: 2; Pf growth 48h: 7%; Pf growth 96h: inconclusive; CHX counter: 1; HCMV inh: 9

What do the screens show for `CCCN(CC(=O)Nc1ccc(F)c(F)c1F)C(=O)Cc1ccc(S(=O)(=O)N2CCOCC2)s1`?
Pf growth 48h: 12µM*; Pf growth 96h: inconclusive; HCMV inh: -2

Results for CC(=Cc1cccs1)C(=O)c1ccccc1 ?
HCMV inh: 7

How did CC1=N/C(=C\c2ccccc2Cl)C(=O)O1 do in these assays?
HCMV inh: 24

How did COc1ccc(CC(=O)N2CCN(c3cccc(C)c3C)CC2)cc1 do in these assays?
Shiga inhibitor: 12; Pf growth 48h: 11%; Pf growth 96h: -12%; CHX counter: 0; HCMV inh: 10

Results for Nc1nc(SCC(=O)c2c(N)n(Cc3ccccc3)c(=O)[nH]c2=O)n[nH]1 ?
Shiga inhibitor: -4; Pf growth 48h: 22%; Pf growth 96h: 80%; CHX counter: 7; HCMV inh: 0

What do the screens show for `Cc1cc(C(=O)N/N=C/c2cccn2C)n[nH]1`?
Shiga inhibitor: active; Pf growth 48h: 106%; Pf growth 96h: 93%; CHX counter: 33*; HCMV inh: 8

How did O=C(CSc1nc2ccccc2o1)Nc1nc(-c2ccccc2)c(-c2ccccc2)s1 do in these assays?
Shiga inhibitor: -4; Pf growth 48h: -4%; Pf growth 96h: -18%; CHX counter: -6; HCMV inh: -11

What do the screens show for `CC(=O)Nc1cc(Br)ccc1O`?
Shiga inhibitor: -13; Pf growth 48h: 0%; Pf growth 96h: inconclusive; CHX counter: -2; HCMV inh: -10

Results for C=CCN1C(=O)c2ccccc2Sc2ccc(C(=O)N3CCN(C)CC3)cc21 ?
Shiga inhibitor: -4; Pf growth 48h: inconclusive; Pf growth 96h: 9.3µM*; CHX counter: 1; HCMV inh: -11

What do the screens show for `Oc1ccc(/C=N/N=C(c2ccccc2)c2ccccc2)c(O)c1O`?
Shiga inhibitor: 27; Pf growth 48h: inconclusive; Pf growth 96h: inconclusive; CHX counter: 18*; HCMV inh: inconclusive

What do the screens show for `Cc1ccc(C)c(NC(=O)c2cc(C)nc3ccccc23)c1`?
Pf growth 48h: 30%; Pf growth 96h: 2%; CHX counter: -1; HCMV inh: -27

What do the screens show for `CCc1ccc(OCC(=O)N(Cc2ccc(C)o2)C2CCS(=O)(=O)C2)cc1` (configuration not stated)?
HCMV inh: -39

How did Cc1occc1C(=O)N/N=C/c1cccc2ccccc12 do in these assays?
Shiga inhibitor: 87*; Pf growth 48h: 37%; Pf growth 96h: inconclusive; CHX counter: 44*; HCMV inh: 68

What do the screens show for `Cc1ccc(/C=C/C(=O)Nc2ccccc2C(N)=O)o1`?
HCMV inh: 88

What do the screens show for `CCCn1c(C)cc(C(=O)CSc2nc3ccccc3c(=O)n2Cc2ccco2)c1C`?
Shiga inhibitor: 57*; Pf growth 48h: 30%; Pf growth 96h: inconclusive; CHX counter: 49*; HCMV inh: inconclusive

How did Cc1ccc(C(=O)N(CC(=O)NC2CCCC2)Cc2cccs2)s1 do in these assays?
Shiga inhibitor: 16; Pf growth 48h: -9%; Pf growth 96h: 1.5µM*; CHX counter: 8; HCMV inh: 12

Results for C/C(=N\N1CCN(c2ccccc2)CC1)c1ccncc1 ?
Shiga inhibitor: 46*; Pf growth 48h: 20%; Pf growth 96h: 45%; CHX counter: 22*; HCMV inh: -6

How did COc1ccc(C(=O)Nc2ccc3c(c2)n(C)c(=O)n3C)cc1OC do in these assays?
Shiga inhibitor: 11; Pf growth 48h: -3%; Pf growth 96h: -2%; CHX counter: 0; HCMV inh: 37

What do the screens show for `CC(C)C(NC(=O)C1(NC(=O)OCc2ccccc2)CCCC1)C(=O)O` (configuration not stated)?
HCMV inh: -11
